# Where “and” joins values, the source holds several entries; their conditions need not be identical. Identical values can stand only once. About 83,000 compounds went through this panel and 20% of them were active in at least one assay; those are over-represented in the sample as a whole.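 The endpoint reported here, percent growth, reads 100 for growth as untreated, 0 for no net growth and -100 for all cells dead.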 A number with no mark means an inactive call. Calls of active or inactive are those of the source. The calls were made as follows: active = growth percent below 10; inactive = the rest.
# Key:
# Assay in all cases: NCI-60 one-dose screen, 48 h (100 = growth as untreated, 0 = no growth, -100 = all killed)
# Conditions in all cases: 10 µM
# T-47D breast = test system: T-47D breast
# BT-549 breast = test system: BT-549 breast
# MDA-MB-435 melanoma = test system: MDA-MB-435 melanoma
# SW-620 colon = test system: SW-620 colon
# MCF7 breast = test system: MCF7 breast
# HCT-116 colon = test system: HCT-116 colon
# HCC-2998 colon = test system: HCC-2998 colon
# KM12 colon = test system: KM12 colon
# MDA-MB-468 breast = test system: MDA-MB-468 breast
Structure (SMILES),growth (T-47D breast),growth (BT-549 breast),growth (MDA-MB-435 melanoma),growth (SW-620 colon),growth (MCF7 breast),growth (HCT-116 colon),growth (HCC-2998 colon),growth (KM12 colon),growth (MDA-MB-468 breast)
CCOc1ccc(Nc2nc3ccccc3nc2Nc2ccc(OCC)cc2)cc1,32.1%,70.7%,52.9%,75.5%,32.9%,17.8%,90.2%,47.4%,25.4%
COc1ccc(/C(CSc2nnc(-c3c[nH]c4ccccc34)n2-c2ccccc2)=N/O)cc1,10.4%,16.5%,-5.25% (active),39.4%,14.5%,28.1%,42.4%,21.2%,0.589% (active)
CC(=O)NCC1=C(C)C=C2C(=O)[C@](C)(O)C3(CC3)C(C)=C21,-11.8% (active),-46.5% (active),-80% (active),70.1%,3.29% (active),-45.1% (active),-79.4% (active),-5.71% (active),-79.7% (active)
O=C(CSc1nnc(-c2c[nH]c3ccccc23)n1-c1ccccc1)c1ccccc1,83.5%,62.2%,87.2%,76.1%,36.2%,38%,83.1%,69.5%,77.2%
Nc1nc(Nc2ccc(Cl)cc2)n(Cc2cccc(Br)c2)n1,15.1%,-51.4% (active),-64.9% (active),-16.5% (active),-31.6% (active),-57.7% (active),-71.6% (active),-0.172% (active),-46.5% (active)
O=C(O)CCCCCCCCCCN1C(=O)/C(=C/c2cnc(-c3ccc(Cl)cc3)s2)SC1=S,47.2%,-17.1% (active),49%,27.6%,27.1%,4.89% (active),82.4%,14%,52.3%
COc1cc(NC(=O)CSc2nnc(-c3ccc4nc(-c5ccc(Cl)cc5)[nH]c4c3)o2)cc(OC)c1OC,13.2%,63.1%,67.8%,80.1%,29.1%,37.1%,110%,70%,58.3%
O=C(Cn1nc(-c2ccccc2)ccc1=O)NN1C(=O)c2ccccc2C1=O,96.2%,110%,107%,115%,81.7%,106%,108%,103%,92.3%
NS(=O)(=O)c1ccc(NC(=O)CSc2ccc(-c3ccccc3)nn2)c(Br)c1,37.4%,46.3%,94.4%,99.5%,79%,48.7%,77.9%,85.3%,98%
O=C(c1ccc(O)cc1)C1[C@H](c2ccc(Br)cc2)[C@@H](c2ccccc2)NC12C(=O)Nc1ccc(Br)cc12 (stereo partly specified),22.2%,39.3%,-25.1% (active),-28% (active),-18% (active),8.14% (active),-83.9% (active),-24.7% (active),-54% (active)
COc1ccc(/C=N/N=C(\C)c2ccc3c(c2)Nc2ccccc2S3)cc1O,21.5%,40.1%,34.7%,68.5%,11.9%,38.7%,51.2%,39.2%,0.0526% (active)
Cc1ccc(C(=O)CSc2nnc(-c3c[nH]c4ccccc34)n2-c2ccccc2)cc1,46.7%,22.4%,38.6%,19%,12.5%,7.68% (active),66.4%,51%,48%
CCOP(=O)(OCC)O[C@H]1CCC(=O)[C@@H]2[C@H]1[C@H]1C[C@@H]3[C@@]4(C)CCCC(C)(C(=O)OC)[C@@H]4CC[C@@]23C=C1C(C)C (stereo partly specified),42.1%,54.9%,52%,56.1%,33.2%,32.8%,58.9%,50.9%,7.96% (active)
O=C(CS(=O)(=O)c1oc(-c2ccc(Cl)cc2)nc1S(=O)(=O)c1ccc(Cl)cc1)N1CCOCC1,-50.2% (active),52.4%,47%,-18.3% (active),11.3%,4.36% (active),51%,55.8%,-4.97% (active)
O=C(c1ccc(O)cc1)C1[C@H](c2ccc(Br)cc2)[C@@H](c2ccccc2)NC12C(=O)Nc1ccccc12 (stereo partly specified),38.4%,116%,13.4%,26.2%,8.43% (active),17.3%,-34.8% (active),1.31% (active),0.478% (active)
Cc1cc(C)cc(Oc2cccc(-c3c(C)nnn3C3CCN(CCN(C)C)CC3)n2)c1,24.8%,9.68% (active),20.7%,45.9%,6.99% (active),15.2%,0.234% (active),37%,-20.2% (active)
CC(=O)c1cc(C(=O)c2ccc3c(c2)NC(=O)CO3)n2ccc3ccccc3c12,75.3%,78.3%,80.5%,93.1%,64%,45%,87.8%,51.5%,50%
COc1ccc(-c2nc(S(=O)(=O)c3ccc(C)cc3)c(S(=O)(=O)CC(=O)N(C)Cc3ccccc3)o2)cc1,-57.8% (active),72.6%,32%,9.27% (active),7.73% (active),6.34% (active),46.6%,57.5%,-38.8% (active)
O=c1[nH]n(C(=S)N/N=C/c2ccc(F)cc2)c(=O)c2ccccc12,58.7%,70.1%,84.5%,30.4%,15.9%,-66% (active),92.9%,36.2%,57.7%
Cc1cc(C)nc(NS(=O)(=O)c2ccc(N/C(N)=N/c3nccc(-c4cccs4)n3)cc2)n1,78.8%,111%,106%,102%,67.6%,96.4%,127%,96.9%,106%
N#Cc1ccc(-c2nn(-c3ccc(C(=O)O)cc3)cc2CNc2ccc(Cl)cc2)cc1,74.3%,62.6%,89.7%,87.2%,70.8%,53.8%,89.4%,67%,116%
Cc1ccc(/C(CSc2nnc(-c3c[nH]c4ccccc34)n2-c2ccccc2)=N/O)cc1,-47.3% (active),-75.5% (active),-100% (active),-80.4% (active),-55% (active),2.62% (active),-41.9% (active),50.2%,-88.8% (active)
COc1ccsc1/C=N/NC(=O)c1[nH]c2ccc(Br)cc2c1-c1ccccc1,-2.72% (active),13.8%,2.33% (active),18.4%,1.13% (active),0.361% (active),-5.18% (active),-0.302% (active),-6.2% (active)
COc1cc2c(cc1OC)/C(=C\c1sc(Nc3ccc(O)cc3)nc1O)C(C(=O)O)=N2,46.7%,57.2%,-77.3% (active),26.8%,12.3%,21.4%,36.7%,20.9%,-1.14% (active)
O=C1Nc2ccc(F)cc2/C1=C/c1cccc(OCc2ccccc2)c1,13.8%,23%,5.74% (active),8.79% (active),3.46% (active),10.1%,45.8%,19%,-22.3% (active)
O=C1CCC(N2Cc3c(NCc4ccc(-c5ccccc5)cc4)cccc3C2=O)C(=O)N1 (stereo unspecified),41.5%,23.4%,93.2%,51.3%,76%,74.7%,67.4%,75.3%,-12.6% (active)
Nc1nc(-c2ccccc2)cs1,16.3%,31.1%,67.9%,70.5%,39.7%,50.7%,74.6%,43.1%,55.1% and 115%
CC(C)C1=C[C@@]23CC[C@@H]4[C@](C)(CCC[C@]4(C)C(=O)NCc4ccccc4)[C@H]2C[C@@H]1[C@H]1C(=O)CCC(=O)[C@H]13,51.8%,68.7%,86%,85.4%,42.7%,60.4%,90%,84.6%,70.1%
O=C(NO)c1ccc(Cn2ccc3c(Nc4ccccc4)ncnc32)cc1,-8.19% (active),27.4%,9.97% (active),-61.8% (active),14%,-9.89% (active),-30.1% (active),12.1%,-5.25% (active)

# Source: PubChem BioAssay (NCI)
